Test results: PubChem BioAssay (NCI)
Compounds without any hit were thinned out: in the full panel of roughly 83,000, 20% have a hit.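 Cell lines were cultured in 96-well plates, exposed to a single compound concentration, and assessed for percent growth 48 hours later.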 Active and inactive are the calls of the source. Rule for the calls: active = growth percent below 10; inactive = the rest.

System: MDA-MB-468 breast
Assay: NCI-60 one-dose screen, 48 h (100 = growth as untreated, 0 = no growth, -100 = all killed)
Conditions: 10 µM unless noted

Row | Structure (SMILES) | growth
1 | CC(C)(C)CC(C)(C)n1nnnc1C(Nc1nccs1)c1cc2cccc3ccc4cccc1c4c32 (stereo not given) | -33.3% (active)
2 | COc1cc(/C=N/NC(=O)Cn2c(C(C)C)nc3ccccc32)ccc1O | 84.9% (inactive)
3 | COc1cc(/C=C/C(=O)c2ccc(Cl)cc2)cc(CN2CCCCC2)c1O | 93.2% (inactive)
4 | O=[N+]([O-])c1ccc(-c2cc3c(Nc4ccc(Sc5nc6ccccc6s5)c(Cl)c4)ncnc3s2)cc1 | 26.1% (inactive)
5 | COc1ccc(-c2c(NC(=O)Nc3ccc(Cl)c(C(F)(F)F)c3)cnn2-c2ccc(S(N)(=O)=O)cc2)cc1 | 26.7% (inactive)
6 | O=C1Nc2ccc(Cl)cc2/C1=C/c1ccc(OCc2ccc(F)cc2)cc1 | 97.3% (inactive)
7 | CN(C)CCCNc1c2ccccc2nc2ccccc12 | 83.4% (inactive)
8 | Cc1ccc(/C(N)=N/C(N)=N/c2nc3ccccc3s2)cc1 | 88.8% (inactive)
9 | O=C(c1ccncc1)N1N=C(c2ccc(Cl)cc2)CC1c1c[nH]c2ccccc12 (stereo not given) | 102% (inactive)
10 | COc1cccc(-c2nc3sccn3c2-c2cccc(S(C)(=O)=O)c2)c1 | 89.1% (inactive)
11 | C/C(=C(\c1ccc(OCCN2CCCCCC2)cc1)c1ccc(OC(=O)Cc2ccccc2)cc1)c1ccc(Cl)cc1 | -4.03% (active)
12 | CCCCN(CCCC)CCCn1c(-c2ccccc2)ccc1-c1ccccc1 | 43% (inactive)
13 | CCOC(=O)c1sc2nc(-c3cc(OC)c(OC)c(OC)c3)nc(N3CCOCC3)c2c1C | 11.3% (inactive)
14 | COc1cc2oc(-c3cccc(NC(=O)c4cc(N)ccc4Cl)c3)cc(=O)c2c(OC)c1OC | 95.3% (inactive)
15 | O=C1/C(=C/c2ccccc2Cl)CCc2ccccc21 | 101% (inactive)
16 | Cc1ccc(-c2nc3nc(-c4ccccc4)nc(N4CCNCC4)c3o2)cc1 | -87.2% (active)
17 | CCOC(=O)N1C2CCC(C2)N1C(=O)OCC | 105% (inactive)
18 | COC(=O)c1c2c(c[n+]([O-])c1C)C(=O)C=C(NCc1ccccc1)C2=O | -74.9% (active)
19 | COc1ccccc1/C=C1\COc2ccc(O)c(O)c2C1=O | 12.6% (inactive)
20 | O=C(Nc1ccc(Cl)c(C(F)(F)F)c1)c1ccc(Nc2ccc(Cl)nn2)cc1 | 41.3% (inactive)

Row | Structure (SMILES) | growth
21 | COC1(OC)C2(Cl)C=C(c3ccccc3)C1(Cl)C(Cl)=C2Cl (stereo not given) | 108% (inactive)
22 | C=CCO[C@H]1CO[C@H]2[C@@H]1OC[C@@H]2Oc1ccc(Nc2ccnc(Nc3ccc(O[C@H]4CO[C@H]5[C@@H]4OC[C@@H]5OCC=C)c(Cl)c3)n2)cc1Cl | -84.5% (active)
23 | N#Cc1c(-c2ccc(Cl)cc2)nc2c(-c3ccccc3)c(Nc3ccccc3)nn2c1N | 53.4% (inactive)
24 | Oc1c(Cl)cc(Cl)c2ccc(Cn3cc(-c4cc(F)cc(F)c4)nn3)nc12 | 38.2% (inactive)
25 | C/C(=C\CCc1ccoc1)CC/C=C(\C)CCCN1CCSCC1 | 22.6% (inactive)
26 | CC(=O)CS(C)(=O)=O | 109% (inactive)
27 | O=C1Cc2cc(CCN3CCN(CCOCCO)CC3)c(Cl)cc2N1Cc1ccc(-c2ccccc2-c2nn[nH]n2)cc1 | 82.7% (inactive)
28 | CNC(=O)c1c(NC(=O)c2cccc(C(F)(F)F)c2)sc2c1CCC(=O)C2 | -28% (active)
29 | COc1cccc(C(c2cc3c(cc2O)OCO3)N2CCOCC2)c1OC (stereo not given) | 90.6% (inactive)
30 | O=C(CNc1nc(-c2ccc(Cl)cc2)cs1)Nc1ccc(-c2nc3ccccc3s2)cc1 | -39.5% (active)
31 | c1ccc(CNc2ncnc3ccc(-c4cnc5[nH]ncc5c4)cc23)cc1 | 50.7% (inactive)
32 | COc1ccc(NC(=S)NNc2ccc(-c3ccc(OC)c(OC)c3)nn2)cc1 | 109% (inactive)
33 | CC1(C)Cc2c(cn(Cc3ccccc3)c2-c2ccccc2)-c2oncc21 | 88.5% (inactive)
34 | CN(C)CCOc1cccc(NC2=C(Cl)C(=O)C(Nc3cccc(OCCN(C)C)c3)=C(Cl)C2=O)c1 | -47.1% (active)
35 | CCOC(=O)C(=Cc1ccc(C#N)cc1)C(=O)OCC | 15.6% (inactive)
36 | NC(=O)N1N=C(c2ccc(Cl)cc2)CC1c1cn(-c2ccccc2)nc1-c1ccc(Cl)cc1 (stereo not given) | 69.1% (inactive)
37 | O=[N+]([O-])c1ccc(C=C2C(Cl)=C(Cl)C(Cl)=C2Cl)cc1 | 48.3% (inactive)
38 | C/C(=N/N)c1nnn(-c2ccc(Br)cc2)c1C | 94.8% (inactive)
39 | O=C1C=C[C@H](O)[C@@]2(CO)O[C@@H]12 | 54.5% (inactive)
40 | CCc1ccc2c(c1)N(CCO)C1=C(C(=O)OC1)C2c1cc(OC)c(OC)c(OC)c1 (stereo not given) | 2.83% (active)
